Measured values as given in the supplement of paper PMC3334620.
In all, about 33,000 sequences were measured (“E-score (-0.5 to 0.5)”: median about -0.0014, highest 2% from about 0.25 on). The sample as a whole holds a higher share of the highest values than the screen did.

molecular target: T1, Cad1 (UniProt P24813); assay: PBM E-score (8-mer binding enrichment) (E-score (-0.5 to 0.5)); higher = stronger / more preferred TF binding; conditions: protein concentration: 100 nM; construct: GST-full length
T1 sequence: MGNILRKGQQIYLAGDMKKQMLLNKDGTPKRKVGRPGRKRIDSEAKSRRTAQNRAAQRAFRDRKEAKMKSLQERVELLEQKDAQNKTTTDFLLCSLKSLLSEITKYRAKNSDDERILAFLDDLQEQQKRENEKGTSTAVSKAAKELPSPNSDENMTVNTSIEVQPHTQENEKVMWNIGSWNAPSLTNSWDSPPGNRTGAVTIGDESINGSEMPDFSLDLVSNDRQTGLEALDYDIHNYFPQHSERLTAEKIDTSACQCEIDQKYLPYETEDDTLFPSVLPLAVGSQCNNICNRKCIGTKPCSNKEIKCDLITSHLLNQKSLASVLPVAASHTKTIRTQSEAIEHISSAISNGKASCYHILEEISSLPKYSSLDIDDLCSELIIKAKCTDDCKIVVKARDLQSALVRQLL
Procedure, shortened: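 Yeast transcription factors, full-length or as DNA-binding domains, were expressed with a GST tag using PURExpress in vitro transcription/translation. At about 100-200 nM they were applied to universal all-10-mer Agilent arrays, double-stranded by primer extension on fresh or once-stripped slides. Fluorescent anti-GST detected bound protein, and masliner normalised the scans. E-scores for ungapped eight-base words, pooled with reverse complements, came from the Universal PBM Analysis Suite.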

Row | Sequence | PBM E-score
1 | AACCAAAC | -0.102
2 | TATAAGAA | 0.0437
3 | AGAGAGAA | -0.0532
4 | CAATGATA | 0.0335
5 | GCTTATAA | 0.235
6 | ATATATCA | 0.134
7 | ATAATTCC | -0.00553
8 | AAGCTCGC | 0.224
9 | GAGAGCCC | -0.458
10 | ACGTACTC | -0.0542
11 | CAAATTTG | 0.33
12 | TAATCCAA | 0.255
13 | AATACACC | 0.255
14 | ATCTCGCA | 0.0847
15 | AAGCGCGA | 0.101
16 | AGCTCACT | -0.0157
17 | AGAGCCAG | -0.239
18 | CGCAGACA | 0.122
19 | AAACAATA | 0.251
20 | GCGCGTCA | 0.0818
21 | CTTTGTCC | 0.058
22 | GTTGCAGA | -0.0187
23 | GGTTACTA | 0.0723
24 | ATAGCCCA | 0.062
25 | ACGGATAA | 0.0973

Row | Sequence | PBM E-score
26 | AATAAAAG | 0.0174
27 | ACTTATAA | 0.279
28 | ATAAACCC | 0.0626
29 | GAAATTCA | 0.169
30 | GCGATTAA | 0.123
31 | CAAACTAC | -0.0121
32 | TATCTTCA | -0.0564
33 | ATTTGTAG | 0.0654
34 | AACGCGAA | 0.298
35 | GCAAGGCC | 0.0338
36 | AAGCGCCT | -0.165
37 | AGCGCTAC | -0.068
38 | AGTAGATC | -0.191
39 | AACGATAG | 0.0593
40 | CCGCCCTA | -0.00222
41 | CAACCGTG | 0.00095
42 | CCCAGACA | -0.108
43 | ATTGTCCC | -0.0923
44 | CTATATCC | -0.0465
45 | ACTAATCC | 0.242
46 | GAGCCCAC | -0.1
47 | CGCGCTAC | 0.26
48 | GTTGCTGA | 0.111
49 | AATTATAA | 0.276
50 | AGACTTGA | -0.0266

Row | Sequence | PBM E-score
51 | ATCGCGAA | 0.243
52 | AATCTCCC | -0.277
53 | CCCTACCG | -0.112
54 | AATAAGCT | 0.234
55 | AACAGGGC | 0.0552
56 | CACGAAAA | 0.161
57 | ATAATTTG | 0.278
58 | CCAATCGC | 0.0869
59 | GGCATTGA | -0.0489
60 | CTCGCGGA | -0.155
61 | AGTACGCC | -0.293
62 | TCATATAA | -0.00059
63 | CACTAGAC | -0.0989
64 | AAAAGTGT | -0.074
65 | GCGTCGAA | 0.116
66 | CAAGACAG | -0.0259
67 | CGATACAC | 0.00183
68 | CCTGCCTA | -0.0584
69 | ATTATAAC | 0.0512
70 | ATTTAACA | 0.193
71 | CATATAAG | 0.00934
72 | AGCCCGAC | -0.149
73 | CACGATTA | 0.162
74 | GATGATTA | 0.126
75 | ATTACATC | 0.209

Row | Sequence | PBM E-score
76 | ATATGATA | 0.285
77 | ATCGCGCG | 0.282
78 | CGCATGTC | 0.0303
79 | CCGTCGAC | -0.0671
80 | CCATATGA | -0.0943
81 | CCAACTGG | 0.025
82 | GATAATCA | 0.169
83 | AAACATAT | 0.25
84 | AACAAATA | 0.186
85 | CAAACCGA | 0.0658
86 | CAACTAGG | 0.079
87 | ACAGCTGT | 0.261
88 | ACATATTG | 0.0269
89 | GACGCTGA | 0.0912
90 | ATTGAATA | 0.281
91 | AAAAGAAG | 0.0683
92 | ATTCACGC | 0.0118
93 | CTCGTAAC | 0.112
94 | TTAACTAA | 0.291
95 | AATTACTG | 0.14
96 | GATGACTA | 0.172
97 | ACGGCTGA | 0.0503
98 | AATAATAG | 0.077
99 | AATAAAAT | 0.166
100 | ACCACGGA | -0.141

Row | Sequence | PBM E-score
101 | TCATTAAA | 0.265
102 | ATCAATCA | 0.13
103 | TATTAATA | 0.339
104 | CCTTGGGA | -0.00782
105 | GATTTTTA | -0.0272
106 | AACACGAT | 0.123
107 | ATCATAAC | 0.273
108 | TGGAACAA | 0.144
109 | ATTAGTTG | 0.216
110 | GTGGACTA | 0.144
111 | TAACTGAA | -0.0483
112 | CGCATATC | 0.318
113 | AACGGATC | 0.217
114 | CAAGCACA | -0.0831
115 | TATACCAA | 0.0311
116 | GGCCTTAC | -0.166
117 | GCGGAAGC | 0.0712
118 | ATTATGTC | 0.181
119 | CTTATAAC | 0.177
120 | GGCGCTTA | -0.0696
121 | ATTCGTTG | 0.258
122 | GCACGAAA | 0.197
123 | ATAAACAA | 0.261
124 | CCAATTTC | 0.105
125 | CGCGCACA | 0.257

Row | Sequence | PBM E-score
126 | GATTATAA | 0.29
127 | TACTAGTA | 0.273
128 | CGGCTTTA | -0.151
129 | ATGGTCTC | 0.102
130 | TAAGTCCA | 0.0496
131 | CCGCGCCG | 0.174
132 | TGATTACA | 0.275
133 | AGAGAATA | 0.0902
134 | CAAACTAA | 0.258
135 | GACCGTAA | -0.061
136 | ACACGCCC | -0.0578
137 | GGTTAGTA | 0.219
138 | ATTATCAG | -0.0126
139 | CCAGCTAA | -0.0477
140 | ACTCCCGA | 0.0151
141 | CATTACTA | 0.25
142 | CAGGCTAA | -0.266
143 | AATAAGCA | 0.343
144 | AACGGAAG | 0.114
145 | ACGTAATG | 0.147
146 | AAATATTG | 0.249
147 | AATATAAA | 0.251
148 | AGAGTATC | -0.0123
149 | GCAAAAGA | -0.0108
150 | AATCTAGC | 0.08

Row | Sequence | PBM E-score
151 | CCCGTATC | -0.15
152 | CAAGTCCA | -0.0962
153 | GACAAATC | 0.306
154 | AAGCCTTG | 0.00151
155 | GATTGCAA | 0.117
156 | AAGCAGAG | -0.111
157 | AATTAAGT | 0.181
158 | ACTAACAC | 0.184
159 | AATGCGCC | -0.00918
160 | AGGTAAAG | 0.267
161 | ATTCCCGG | 0.296
162 | AACCGCGT | 0.122
163 | AACGATAC | 0.0534
164 | AATTGATA | 0.206
165 | CTAAGCAA | 0.0503
166 | CCGCGCTC | 0.097
167 | AATGCATT | 0.229
168 | TAACACTA | 0.265
169 | CATTAAGC | 0.0681
170 | GCTTACAC | 0.23
171 | CAAAATTA | 0.187
172 | CTGCGCGA | 0.13
